# Over roughly 110,000 compounds, “z-score” has its median near -0.1; the highest 2% begin near 2. The list comes from a sample in which the highest values are over-represented; it also holds similar structures and randomly drawn compounds. Active and inactive are the calls of the source.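 Rule for the calls: active = z-score in the third read window above 3 or below -3; inactive = the rest.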 Non-standard residues stand in square brackets, D forms with d. Residues, ends and D or L forms follow the SMILES beside them. ξ: configuration not given here. *: point of attachment. Boc = CC(C)(C)OC(=O)*; ξP = O=C(O)C1CCCN1
# Target: Metabotropic glutamate receptor 8 (Rattus norvegicus) (UniProt P70579)
# Sequence (P70579 whole entry, looked up): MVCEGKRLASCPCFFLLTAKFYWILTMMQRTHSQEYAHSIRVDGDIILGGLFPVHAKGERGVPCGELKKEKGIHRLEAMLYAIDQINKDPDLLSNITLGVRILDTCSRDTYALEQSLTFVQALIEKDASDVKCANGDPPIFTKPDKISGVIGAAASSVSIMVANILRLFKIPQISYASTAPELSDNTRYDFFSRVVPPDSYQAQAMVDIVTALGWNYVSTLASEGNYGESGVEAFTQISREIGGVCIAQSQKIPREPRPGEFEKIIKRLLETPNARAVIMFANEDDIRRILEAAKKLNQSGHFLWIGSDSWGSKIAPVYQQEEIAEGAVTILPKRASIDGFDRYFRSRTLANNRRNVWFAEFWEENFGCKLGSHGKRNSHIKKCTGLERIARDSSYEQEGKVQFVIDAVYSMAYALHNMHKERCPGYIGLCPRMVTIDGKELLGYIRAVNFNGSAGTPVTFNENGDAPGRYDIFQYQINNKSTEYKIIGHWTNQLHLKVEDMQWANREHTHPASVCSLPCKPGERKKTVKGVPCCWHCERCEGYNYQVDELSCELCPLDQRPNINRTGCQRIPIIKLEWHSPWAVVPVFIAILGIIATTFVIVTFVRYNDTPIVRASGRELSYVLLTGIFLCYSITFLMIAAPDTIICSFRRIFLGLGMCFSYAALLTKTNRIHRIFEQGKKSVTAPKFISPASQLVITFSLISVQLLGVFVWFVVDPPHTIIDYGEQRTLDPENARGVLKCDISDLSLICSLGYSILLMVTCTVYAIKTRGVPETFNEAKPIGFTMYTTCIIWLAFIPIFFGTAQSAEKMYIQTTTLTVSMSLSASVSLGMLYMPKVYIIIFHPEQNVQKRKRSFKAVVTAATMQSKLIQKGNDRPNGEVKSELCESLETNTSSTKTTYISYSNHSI
# Assay: rat mGluR8 modulators via GIRK flux, primary screen, cell-based, thallium flux, HTS (AID 488969)
# Conditions: HEK293 rat mGluR8, GIRK (G protein-gated inwardly rectifying potassium channel) thallium flux, FluoZin2; at 10 µM; stronger effect = higher value; submaximal glutamate (EC20) added with thallium
row,Compound,z-score
1,CC(C)COC(=O)c1cc(=O)[nH]c2ccccc12,1.23
2,O=C(c1cc(-c2ccc(Cl)cc2Cl)on1)N1CCN(C(=O)c2ccco2)CC1,0.486
3,O=C1N=C(c2ccccc2)S/C1=C\c1cccs1,2.92
4,CCOc1ccc(NCc2cc3c(C(C)(C)C)nn(-c4ccccc4)c3[nH]c2=O)cc1,-0.079
5,Cc1cc(=O)[nH]c(-n2nc(C)c(Oc3ccccc3O)c2C)n1,-0.0623
6,COc1cc2c(cc1OC)CN(C(=O)C(C)(C)C)CC2,-0.104
7,CCNC(=S)Nc1nc2c(cc1C(=O)OCC)CCCC2,8.73 (active)
8,CN(CCC#N)C(=S)Nc1ccc(Oc2ccccc2)cc1,-0.139
9,COC(=O)c1cc(NS(=O)(=O)c2ccc(NCc3cccnc3)c(N)c2)cc(C(=O)OC)c1,-0.104
10,Cc1noc(C)c1C(=O)OC(C(=O)NC1CCCC1)c1ccc(F)cc1 (stereo unspecified),0.659
11,S=C(NCc1ccncc1)Nc1cccc(Cl)c1,-0.135
12,CCOC(=O)CSc1nc(C)c2cc(OC)ccc2n1,6.89 (active)
13,CCNc1nnc(-c2ccncc2)s1,-0.233
14,Cc1nn(-c2ccccc2)c(N)c1C1(O)C(=O)N(C(C)C)c2ccccc21 (stereo unspecified),0.371
15,COC(=O)c1ccc(C(=O)OC)c(NC(=O)CCc2ccc(C)o2)c1,-0.67
16,O=C(CSc1cccc2cccnc12)OCC(=O)c1ccccc1,0.45
17,Cc1ccc(NC(=O)N2CCCN(Cc3ccc(F)cc3)C2)cc1C,-0.435
18,O=C(N/N=C/c1cccn1-c1ccc([N+](=O)[O-])cc1)C(O)c1ccccc1 (stereo unspecified),0.181
19,CC(=O)Nc1ccc(OC(=O)c2cc3cc(Br)cc(Br)c3oc2=O)cc1,-0.128
20,Cc1cccc(C)c1-n1c(C)cc(/C=N/NC(=O)c2ccncc2)c1C,0.0638
21,Cc1occc1C(=O)Nc1ccc2ccccc2c1,2.19
22,CCOC(=O)N1CCN(c2cc3nccnc3cc2F)CC1,-0.142
23,CCOC(=O)CSc1n[nH]c(NC(=O)c2ccccc2)n1,0.788

row,Compound,z-score
1,Cc1ccc(S(=O)(=O)N2C(=O)C(c3ccccc3)SC2=Nc2ccccc2)cc1 (stereo unspecified),0.00767
2,O=C1NC(=O)[C@@H]2C3c4ccccc4C=CN3[C@H](C(=O)c3cccs3)[C@H]12 (stereo partly specified),-0.687
3,O=C(NC1CC1)c1ccc(CSCc2cccc(F)c2)o1,4.11 (active)
4,COc1cc(CNC2CCCC2)cc(Cl)c1OCc1ccc(F)cc1,-0.271
5,Cc1ccc(NC(=O)C(NC2CCCc3ccccc32)c2ccccc2)c([N+](=O)[O-])c1 (stereo unspecified),2.09
6,Cc1cccc(C(=O)NN2C(=O)C3C(c4ccccc4)C=CC(c4ccccc4)C3C2=O)c1 (stereo unspecified),0.291
7,Cc1cc(C)n(-c2ccc(C(=O)OCC(=O)Nc3ccc(Cl)c(S(=O)(=O)N(C)C)c3)cc2)n1,15.5 (active)
8,CC/C(C)=N/NC(=S)NCc1ccco1,0.0671
9,COc1ccc(CNC(=O)C2CCN(c3nccs3)CC2)cc1,-0.318
10,CCOC(=O)Cn1c(=N)n(CCOc2ccc3ccccc3c2)c2ccccc21,1.25
11,CC(C)(C)NC(=O)C(=O)NNC(=O)COc1ccccc1,0.182
12,CS(=O)(=O)N1Cc2ccccc2CC1C(=O)OCC(=O)Nc1ccc2ccccc2c1 (stereo unspecified),0.0644
13,O=C(Cn1nnc(-c2ccccc2F)n1)Nc1cccc2ncccc12,2.27
14,Cc1ccccc1OCC(O)Cn1c(=N)n(CCN2CCOCC2)c2ccccc21 (stereo unspecified),1.12
15,CCCCOC(=O)n1c(=S)oc2cc(Cl)ccc21,-0.00789
16,CN1CCN(C(=O)Nc2cccc3ccccc23)CC1,3.3 (active)
17,CC(=O)Nc1ccc(NC(=O)CSc2nccn2Cc2ccccc2)cc1,2.89
18,CCCN(CC1CC1)C(=O)COC(=O)c1[nH]c(C)c(C(=O)OCC)c1C,-0.372
19,Cn1c(SCC(N)=O)nnc1-c1ccccc1,0.403
20,COC(=O)Cc1ccc(NC(=O)c2ccc(C(C)(C)C)cc2)cc1,-0.0938
21,COc1ccc(-c2c[n+]3c4n2CCCCC4=C(c2ccccc2)C3)cc1,2.82
22,O=C(NC(=S)Nc1nc2c(s1)CCCC2)c1ccccc1,4.37 (active)
23,CC(C)(C)c1ccc(OCC(=O)N/N=C/c2ccsc2)cc1,0.2

row,Compound,z-score
1,Cc1ccc2c(c1)NC(=O)CC(c1ccccc1)=N2,8.23 (active)
2,O=C1CC(c2ccccc2)CC(O)=C1C=NCc1ccccc1 (stereo unspecified),-0.229
3,O=C(CN1CCCCC1)Nc1cccc(Cl)c1Cl,-0.108
4,Cc1cc(NC(=O)CSc2nnc(-c3cccs3)n2N)no1,-0.647
5,O=C(CN1C(=O)c2ccccc2C1=O)N1CCN(c2ccccn2)CC1,-0.293
6,CC(=C1C(=O)c2ccccc2C1=O)N1CCN(Cc2ccccc2)CC1,-0.06
7,O=C(O/N=C/c1ccc2c(c1)OCO2)c1ccccc1Cl,0.0816
8,O=C(C1CCC(CNS(=O)(=O)c2cccc3cccnc23)CC1)N1CCc2ccccc21 (stereo unspecified),-0.0229
9,COc1ccccc1NC(=S)NCc1ccc2c(c1)OCO2,-0.0224
10,COc1ccc(Cn2c(C)c(C)c(C#N)c2NC(=O)Nc2cccc(Cl)c2)cc1,-0.0483
11,O=C(NCCCCNC(=O)c1ccc(Cl)s1)c1ccc(Cl)s1,-0.423
12,C/C(=N\OC(=O)c1ccc(Cl)cc1)c1nccs1,-0.0963
13,COC(=O)c1ccc(NC(CC(C)C)C(=O)OC)c([N+](=O)[O-])c1 (stereo unspecified),1.05
14,O=C(NCC1CCCO1)C(c1cccs1)N(Cc1cccs1)C(=O)c1ccc(-c2ccccc2)[nH]1 (stereo unspecified),-0.486
15,CCOc1ccc(-n2c(SCc3nc(-c4ccc(C)cc4)no3)nnc2-c2ccncc2)cc1,-0.127
16,CON(C)c1nc(OCCNC(=O)COc2ccc(Cl)cc2C)nc(N(C)C)n1,0.98
17,O=C(O)c1c(F)c(F)cc2ccccc12,0.365
18,COc1ccc(C(=O)CSc2nc3ccccc3n2CC(=O)NC(C)(C)C)cc1,-0.144
19,CCOC(=O)c1ccc(N2C(=O)CC(N3CCC(O)(c4ccc(Cl)cc4)CC3)C2=O)cc1 (stereo unspecified),0.433
20,CCOc1ccc(/C=C/C(=O)NCCc2ccc(OC)c(OC)c2)cc1,-0.114
21,O=C(COC(=O)c1ccc(Br)o1)Nc1cccc(S(=O)(=O)N2CCCCCC2)c1,0.698
22,CN1C2C=C3C(C#N)=C(N)C(C#N)(C#N)C(c4ccc(Br)cc4)C3C1CC2 (stereo unspecified),0.361
23,CCN1CCN(C(c2ccccc2)c2nnnn2CCc2ccc(OC)c(OC)c2)CC1 (stereo unspecified),0.256

row,Compound,z-score
1,C=CCn1c(SCC(=O)Nc2sccc2C(N)=O)nc2ccc(Cl)cc2c1=O,5.23 (active)
2,CCOc1cc2[nH]c(=O)n(CCCCC(=O)N3CCCCCC3)c(=O)c2cc1OCC,2.21
3,O=C(c1ccccc1)c1ccc(OCCCCN2CCCCC2)cc1,-0.455
4,Cc1nn(C)cc1CNC(=O)Nc1ccc(Cl)c(Cl)c1,2.06
5,Cc1cc(NC(=O)COC(=O)c2cccc(OCc3ccccc3)c2)no1,0.388
6,CCCCN1C(=S)SC(C)(C)C1/[N+]([O-])=C/c1cccnc1 (stereo unspecified),-0.00445
7,COc1ccc(NC(=O)C(=O)NNC(=O)c2cccs2)c(OC)c1,5.95 (active)
8,CC(C(=O)Nc1ccc([N+](=O)[O-])cc1)N1CCN(C/C=C/c2ccccc2)CC1 (stereo unspecified),-0.146
9,CN=c1scc(C)n1/N=C/c1ccc(O)c(O)c1O,-0.648
10,CCCOC(=O)C1[C@H]2C(=O)N(C(C)c3ccc(OC)cc3)C[C@]23C=C[C@H]1O3 (stereo partly specified),0.656
11,O=C(Cn1cc(C(F)(F)F)cc(Cl)c1=O)NCCc1ccccc1,-0.155
12,COc1cc(-c2nc(-c3ccc(Br)o3)no2)cc(OC)c1OC,-0.294
13,CCc1ccc(NS(=O)(=O)c2cc(OC)ccc2OC)cc1,-0.868
14,CCOC(=O)Cn1c(=O)oc2cc(S(=O)(=O)Nc3c(C)cc(C)cc3C)ccc21,-0.223
15,c1ccc(-c2ccn3nnnc3n2)cc1,-0.244
16,COc1ccc2c(Cl)c(C(=O)NCCCn3ccnc3)sc2c1,-0.0695
17,CCCc1cc(-c2nc(-c3ccc(Cl)cc3)cs2)ccn1,-0.136
18,Nc1nc2ccc(-c3nc4ccccc4o3)cc2s1,-0.112
19,COC(=O)CNC(=O)C1CCCN1C(=O)OC(C)(C)C (stereo unspecified) (Boc-[ξP]-Gly-OMe),-0.536
20,COC(=O)c1sccc1NC(=O)CSc1ccccc1NS(=O)(=O)c1ccc(Br)cc1,2.31
21,CCOC(=O)Cc1csc(NC(=O)c2cccc(OC)c2)n1,0.0443
22,S=C(NCc1cccs1)Nc1cccc(Cl)c1,4.52 (active)
23,COC1(c2ccccc2)NC(=S)NN=C1c1ccccc1 (stereo unspecified),0.721

row,Compound,z-score
1,CCN(CC)CCCNC(=O)c1cc(-c2ccc(Cl)cc2)on1,1.7
2,Cc1ccc(N=C(NO)c2nonc2N)cc1,-1.5
3,O=C(NCC(=O)N(Cc1ccco1)C(C(=O)NC1CCCCC1)c1cccnc1)c1ccco1 (stereo unspecified),0.556
4,CC(=O)Nc1ccc(C(=O)NNC(=O)CCc2ccccc2)cc1,-0.185
5,C/C(Cn1cnc([N+](=O)[O-])n1)=N\NC(=O)c1ccc(Br)cc1,-0.261
6,CCOc1ccc(OCCSc2nc3ccccc3c(=O)[nH]2)cc1,-0.398
7,CNCCCC1Sc2ccccc2Oc2ccccc21 (stereo unspecified),2.85
8,COc1ccc(-c2nc(C#N)c(N3CCC(C(N)=O)CC3)o2)cc1,-0.0894
9,Cc1ccc(CNC(=S)Nc2ccc(C)c([N+](=O)[O-])c2)cc1,0.255
10,Clc1cccc(Cl)c1Cn1cnc(=NCc2ccco2)c2[nH]cnc21,-0.33
11,O=C(NC(=S)Nc1c(Cl)ccc2nsnc12)c1ccco1,-0.429
12,COC(=O)COc1cc(Br)c(/C=C2/SC(=O)N(CC(=O)N3CCCC3)C2=O)cc1OC,0.0962
13,O=C(NCC(=O)N(CC1CCCO1)C(C(=O)NC1CCCCC1)c1ccc(F)cc1)c1ccco1 (stereo unspecified),0.579
14,O=S(=O)(Nc1ccc2c(c1)OCCO2)c1ccc(F)cc1,-0.102
15,Cc1ccc(C)c(NC(=S)NNC(=O)c2ccco2)c1,-0.0706
16,CCOC(=O)c1c(C)nc2sc3c(=O)n(-c4ccc(C(C)=O)cc4)cnc3c2c1-c1ccc(Cl)cc1,-0.533
17,CN(C)/C=C1\C(=O)Nc2ccccc21,-0.00898
18,Cc1cc(C(F)(F)F)nn1Cc1n[nH]c(=S)n1-c1cccc(Cl)c1,-0.0907
19,Cc1cc(C)nc(N2CCCC(C(=O)NCCC3=CCCCC3)C2)n1 (stereo unspecified),0.000737
